The nature of assay [1]: small molecules captured by biotinylated probe aFSTL3 – biochemical, small-molecule microarray, fluorescence 635/667, stem cell growth factor project, primary screen (AID 1064).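 Also: measures binding of the biotinylated anti-FSTL3 antibody to printed compounds.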 The following applies: higher = more signal.
Assay [2] can be described thus: binders from COS7 lysate, DM2A8 probe, primary screen, torsin A project, cell lysate, small-molecule microarray, fluorescence 635/667 (AID 1065). The following applies: higher = more signal, COS7 lysate expressing mutant human TOR1A.
Assay [3] can be described thus: small molecules captured by biotinylated probe aFGF2 – biochemical, small-molecule microarray, fluorescence 635/667, stem cell growth factor project, primary screen (AID 1067).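 Also: measures binding of biotinylated aFGF2 protein to printed compounds on slides; z-score merges feature fluorescence and signal-to-noise across triplicate slides.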 The following applies: higher = more signal.
Assay [4] in a line: small molecules captured by biotinylated probe aFGF10 – biochemical, small-molecule microarray, fluorescence 635/667, stem cell growth factor project, primary screen (AID 1071).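 Also: score merges 667 nm spot intensity and signal to noise from triplicate slides.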 The following applies: higher = more signal.
The target of assay [5] is Neurogenic locus notch homolog protein 2 (Homo sapiens) (UniProt Q04721). As to the kind of experiment: small molecules binding Notch2 protein – biochemical, small-molecule microarray, 635 nm fluorescence, stem cell growth factors, primary screen (AID 1073). Conditions: higher = more signal.
Assay [6] concerns the target Pro-neuregulin-1, membrane-bound isoform (Homo sapiens) (UniProt Q02297). As to the kind of experiment: small molecules binding neuregulin-1 protein – biochemical, small-molecule microarray, fluorescence 635/667, psychiatric disease protein project, primary screen (AID 1075).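 Also: score combines 667 nm spot fluorescence with signal to noise.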 Conditions: NRG1 binding, 635 nm fluorescence, higher = more signal.
Assay [7] relates to Neuregulin-1 EGF-like domain. As to the kind of experiment: small molecules binding NRG1 EGF domain – biochemical, small-molecule microarray, 635 nm fluorescence, primary screen (AID 1081).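 Also: binding of the protein to compounds printed on small-molecule microarray slides.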 Conditions: higher = more signal.
Assay [8] in a line: FRG1 expression reporter modulators in myotubes – cell-based, C2C12 myotubes, firefly/Renilla luciferase, luminescence, FRG1 inhibition for FSHD, primary screen (AID 1084). The following applies: FRG1 promoter luciferase, higher = more signal, called active from +8 up or from −8 down.
Assay [9] in a line: small molecules captured by biotinylated probe aFST – biochemical, small-molecule microarray, fluorescence 635/667, stem cell growth factor project, primary screen (AID 1086).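 Also: score merges 667 nm fluorescence with signal-to-noise of each printed compound spot.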 Conditions: higher = more signal.
Assay [10] in a line: binders of probe aHhip on microarray, primary screen, stem cell growth factor project, biochemical, small-molecule microarray, fluorescence 635/667 (AID 1087).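 Also: score merges spot fluorescence at 667nm with spot signal to noise ratio.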 Conditions: higher = more signal.
The subject of assay [11] is PRMT1 (protein arginine N-methyltransferase 1). The experiment in a line: small molecules binding arginine methyltransferase PRMT1 – biochemical, small-molecule microarray, 635 nm fluorescence, primary screen (AID 1088).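 Also: binding of Prmt1 protein to compounds spotted on small-molecule microarray slides.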 Conditions: higher = more signal.
Assay [12] is described as follows: growth effects on S. cerevisiae YJM789 – YJM789 clinical isolate, OD600, 24 h, basal, primary screen (AID 1089).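 Also: growth of clinical yeast isolate S. cerevisiae YJM 789 seeded 1000 cells per well; test concentration not given here.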 Conditions: higher = more signal, called active from +8 up or from −8 down.
A short description of assay [13]: S. pombe growth modifiers, basal conditions – strain 972, OD600, 24 h, no modulator, primary screen (AID 1090).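 Also: basal condition with compound alone and no growth modifier present; test concentration not given here.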 Conditions: S. pombe 972 growth, higher = more signal, called active from +8 up or from −8 down.
A short description of assay [14]: budding yeast growth modifiers under rapamycin – strain BY4716, OD600, 96 h, primary screen (AID 1091). Also: test concentration not given here. Conditions: S. cerevisiae BY4716 + rapamycin, higher = more signal, called active from +8 up or from −8 down.
Assay [15] addresses Torsin-1A-interacting protein 2 (Homo sapiens) (UniProt Q8NFQ8). The experiment in a line: small molecules binding lysate-expressed LULL1 – cell lysate, human LULL1 lysate, 635/667 nm fluorescence, primary screen (AID 1092).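 Also: probe is lysate of COS7 cells overexpressing human LULL1; score merges per-feature 667 nm fluorescence with signal-to-noise.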 Conditions: small-molecule microarray, hLULL1 lysate binding, 635 nm fluorescence; higher = more signal.
A short description of assay [16]: optical density change of DRC41 E. coli – strain DRC41, OD650, 24 h, E. coli filamentation project, primary screen (AID 1093).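 Also: MC1000 strain lacking acrAB efflux and sulA so SOS filamentation is blocked; test concentration not given here.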 The following applies: E. coli DRC41 growth, higher = more signal, called active from +8 up or from −8 down.
Assay [17] in a line: probe aLefty2 binding to arrayed compounds – biochemical, biotinylated probe, 635/667 nm fluorescence, primary screen (AID 1094).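 Also: score merges spot fluorescence near 667 nm with spot signal-to-noise ratio.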 The following applies: small-molecule microarray, higher = more signal.
In assay [18] the test system is Noggin (protein binding on small-molecule microarray). The experiment in a line: small molecules binding Noggin protein – biochemical, 635/667 nm fluorescence, primary screen (AID 1095).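 Also: score merges 667 nm feature fluorescence with signal to noise over triplicate slides.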 Conditions: 635 nm fluorescence, higher = more signal.
For assay [19], the target named is Neurogenic locus notch homolog protein 3 (Homo sapiens) (UniProt Q9UM47). The experiment in a line: small molecules binding NOTCH3 protein – biochemical, 635/667 nm fluorescence, primary screen (AID 1096). Conditions: small-molecule microarray, 635 nm fluorescence, higher = more signal.
The nature of assay [20]: probe aEGFR binding to arrayed compounds – biochemical, biotinylated probe, 635/667 nm fluorescence, primary screen (AID 1097).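 Also: probe is a biotinylated anti-EGFR antibody binding compounds printed on slides; score combines fluorescence near 667 nm and signal to noise of each spot.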 The following applies: small-molecule microarray, higher = more signal.

SMILES strings stand for the structures. Calls of active or inactive are those of the source.

Chain of Pro-neuregulin-1, membrane-bound isoform (Homo sapiens) (Q02297 whole entry, looked up, the tested form may be a part, canonical isoform): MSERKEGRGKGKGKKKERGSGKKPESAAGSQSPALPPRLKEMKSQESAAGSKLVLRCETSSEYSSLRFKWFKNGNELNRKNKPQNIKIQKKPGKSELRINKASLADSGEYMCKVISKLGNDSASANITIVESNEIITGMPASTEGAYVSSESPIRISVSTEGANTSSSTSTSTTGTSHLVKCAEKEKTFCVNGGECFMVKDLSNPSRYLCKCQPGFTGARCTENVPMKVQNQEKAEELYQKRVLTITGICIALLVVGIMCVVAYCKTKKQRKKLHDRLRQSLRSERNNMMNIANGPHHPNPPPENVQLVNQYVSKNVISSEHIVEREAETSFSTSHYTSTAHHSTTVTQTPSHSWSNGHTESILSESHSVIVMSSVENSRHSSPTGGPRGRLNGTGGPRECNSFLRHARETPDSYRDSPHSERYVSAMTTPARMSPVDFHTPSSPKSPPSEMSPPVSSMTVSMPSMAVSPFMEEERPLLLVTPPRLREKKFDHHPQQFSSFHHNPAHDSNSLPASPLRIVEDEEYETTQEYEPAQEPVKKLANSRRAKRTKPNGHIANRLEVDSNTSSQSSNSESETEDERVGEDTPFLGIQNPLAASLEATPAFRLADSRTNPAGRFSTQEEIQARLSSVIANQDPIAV
Chain of Neurogenic locus notch homolog protein 3 (Homo sapiens) (Q9UM47 whole entry, looked up): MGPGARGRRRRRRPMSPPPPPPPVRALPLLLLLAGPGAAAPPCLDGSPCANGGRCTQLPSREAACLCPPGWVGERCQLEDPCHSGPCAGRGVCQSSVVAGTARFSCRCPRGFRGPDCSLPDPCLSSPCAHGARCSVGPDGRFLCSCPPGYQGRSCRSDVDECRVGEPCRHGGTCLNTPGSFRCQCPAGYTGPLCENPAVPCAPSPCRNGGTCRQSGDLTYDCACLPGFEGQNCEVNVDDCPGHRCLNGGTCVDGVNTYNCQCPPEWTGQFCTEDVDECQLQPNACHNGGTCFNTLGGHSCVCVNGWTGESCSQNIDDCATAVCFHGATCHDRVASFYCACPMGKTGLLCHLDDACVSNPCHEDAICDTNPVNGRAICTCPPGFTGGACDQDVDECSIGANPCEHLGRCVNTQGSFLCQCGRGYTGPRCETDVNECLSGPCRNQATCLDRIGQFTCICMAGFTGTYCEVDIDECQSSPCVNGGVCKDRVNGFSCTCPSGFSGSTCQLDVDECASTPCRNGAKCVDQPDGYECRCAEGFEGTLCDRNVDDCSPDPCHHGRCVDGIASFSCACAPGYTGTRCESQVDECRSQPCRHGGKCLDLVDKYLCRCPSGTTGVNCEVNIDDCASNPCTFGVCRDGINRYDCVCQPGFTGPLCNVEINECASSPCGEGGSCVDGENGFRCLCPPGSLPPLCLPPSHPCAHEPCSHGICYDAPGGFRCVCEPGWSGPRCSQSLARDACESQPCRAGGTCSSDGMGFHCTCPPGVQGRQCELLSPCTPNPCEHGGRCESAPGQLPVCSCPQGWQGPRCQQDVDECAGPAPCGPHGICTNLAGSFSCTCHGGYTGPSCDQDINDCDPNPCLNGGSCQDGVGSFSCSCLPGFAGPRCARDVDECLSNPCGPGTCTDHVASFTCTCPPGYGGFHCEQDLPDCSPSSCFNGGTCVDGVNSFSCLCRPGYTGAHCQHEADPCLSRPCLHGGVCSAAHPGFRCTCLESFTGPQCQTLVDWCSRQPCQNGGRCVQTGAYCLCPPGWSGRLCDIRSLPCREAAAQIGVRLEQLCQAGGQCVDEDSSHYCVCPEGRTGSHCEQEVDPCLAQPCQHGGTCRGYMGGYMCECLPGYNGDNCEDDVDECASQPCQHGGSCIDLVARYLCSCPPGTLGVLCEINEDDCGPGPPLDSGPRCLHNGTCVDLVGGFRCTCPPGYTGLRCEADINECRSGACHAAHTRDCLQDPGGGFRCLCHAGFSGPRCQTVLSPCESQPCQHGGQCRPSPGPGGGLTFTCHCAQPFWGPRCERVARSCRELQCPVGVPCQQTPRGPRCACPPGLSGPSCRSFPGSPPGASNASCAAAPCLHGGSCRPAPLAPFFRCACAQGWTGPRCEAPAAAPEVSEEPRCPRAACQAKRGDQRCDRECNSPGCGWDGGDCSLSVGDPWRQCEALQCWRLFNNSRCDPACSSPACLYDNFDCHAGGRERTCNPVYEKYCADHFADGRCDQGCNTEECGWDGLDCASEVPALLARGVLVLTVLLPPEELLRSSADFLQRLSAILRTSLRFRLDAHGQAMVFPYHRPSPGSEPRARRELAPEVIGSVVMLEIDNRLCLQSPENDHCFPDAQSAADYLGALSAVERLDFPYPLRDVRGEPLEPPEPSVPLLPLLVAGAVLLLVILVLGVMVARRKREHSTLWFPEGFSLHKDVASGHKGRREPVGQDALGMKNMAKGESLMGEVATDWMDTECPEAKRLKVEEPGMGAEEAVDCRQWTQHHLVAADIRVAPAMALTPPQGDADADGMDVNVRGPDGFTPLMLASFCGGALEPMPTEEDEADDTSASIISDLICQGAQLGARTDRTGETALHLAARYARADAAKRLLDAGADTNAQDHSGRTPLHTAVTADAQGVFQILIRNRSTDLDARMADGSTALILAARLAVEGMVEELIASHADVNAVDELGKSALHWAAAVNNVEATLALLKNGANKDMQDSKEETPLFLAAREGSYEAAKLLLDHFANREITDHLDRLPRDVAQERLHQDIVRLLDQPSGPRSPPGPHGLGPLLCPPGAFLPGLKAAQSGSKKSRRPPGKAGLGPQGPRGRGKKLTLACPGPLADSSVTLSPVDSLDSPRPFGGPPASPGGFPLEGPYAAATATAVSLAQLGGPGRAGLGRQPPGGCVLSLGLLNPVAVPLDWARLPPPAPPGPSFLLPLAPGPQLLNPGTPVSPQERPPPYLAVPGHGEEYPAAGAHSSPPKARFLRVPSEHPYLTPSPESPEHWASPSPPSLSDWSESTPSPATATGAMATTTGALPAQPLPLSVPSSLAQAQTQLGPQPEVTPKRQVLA
Chain of Torsin-1A-interacting protein 2 (Homo sapiens) (Q8NFQ8 whole entry, looked up): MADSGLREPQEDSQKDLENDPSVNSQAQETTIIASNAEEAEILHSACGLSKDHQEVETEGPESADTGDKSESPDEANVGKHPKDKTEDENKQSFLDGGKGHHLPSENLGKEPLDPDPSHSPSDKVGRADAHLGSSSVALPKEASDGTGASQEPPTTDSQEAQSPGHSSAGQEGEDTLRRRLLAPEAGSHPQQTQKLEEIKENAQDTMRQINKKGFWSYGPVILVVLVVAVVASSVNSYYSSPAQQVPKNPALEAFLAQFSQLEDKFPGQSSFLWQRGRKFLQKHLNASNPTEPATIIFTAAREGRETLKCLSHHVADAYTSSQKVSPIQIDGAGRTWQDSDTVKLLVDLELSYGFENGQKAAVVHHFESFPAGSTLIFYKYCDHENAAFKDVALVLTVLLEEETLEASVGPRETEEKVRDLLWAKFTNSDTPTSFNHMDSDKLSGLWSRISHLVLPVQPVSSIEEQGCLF

Take `O=C1NC(=O)C2C1C=CC(C(O)c1cccc(O)c1)N2Nc1ccc(Cl)cc1Cl` (stereo not given): the composite z-score in assay [1] was 0.312; in [2], 0.0528; in assay [3], -0.161; in assay [4] it was 0.0569; in assay [5], 1.09; in assay [6] it was 1.08. In addition, the composite z-score was 0.275 in [7]; 0.259 in assay [9]; -0.272 in [10]; -1.24 in assay [11]; 0.991 in [15]; 0.0893 in assay [17]. Also, the composite z-score in assay [18] was 0.115; in [19] it was -0.207; in assay [20] it was 0.012. Further, the z-score in [8] was 0.203 (inactive); in assay [12], -0.927 (inactive); in assay [13] it was 0.765 (inactive); in [14], 0.668 (inactive); in [16], -2.08 (inactive).

Regarding `COc1ccccc1CN1C(=O)c2ccccc2[C@](Cc2ccccc2I)(C(=O)NCCCN(C)C)[C@@H]1c1ccc(CO)cc1`, the composite z-score was -0.967 in assay [1]; -0.501 in assay [2]; -0.116 in [3]; 0.483 in assay [4]; 0.452 in assay [5]; 0.683 in assay [6]. For the same molecule, the composite z-score was 1.19 in assay [7]; -0.0929 in [9]; -0.37 in assay [10]; 1.4 in [11]; 3.04 in [15]; -0.305 in assay [17]. Further, the composite z-score was 0.134 in assay [18], 0.591 in assay [19] and -0.355 in [20]. Also, the z-score in [8] was -3.16 (inactive); in assay [12], 0.404 (inactive); in assay [13], -20.1 (active); in assay [14], -2.96 (inactive); in assay [16], -5.17 (inactive).

On to `O=C1OCCC=C[C@H]2OC34C=CCN(c5ccc(Cl)cc5)C(=O)[C@H]3N(CCO)C(=O)[C@@H]4C12` (stereo not given in full), for which the composite z-score in assay [1] was 0.0828; in assay [2] it was 1.85; in [3] it was -0.166; in [4] it was -0.434; in assay [5], -0.568; in [6], -0.666. In addition, the composite z-score in [7] was -0.501; in assay [9], -0.564; in assay [10], -0.0618; in assay [11], -0.502; in assay [15], -0.241; in assay [17] it was -0.121. Further, the composite z-score is -0.545 in assay [18], -0.0792 in assay [19] and -0.194 in [20]. The z-score in assay [8] is -0.0731 (inactive); in assay [12], -0.237 (inactive); in [13] it was -0.335 (inactive); in assay [14] it was -0.253 (inactive); in [16] it was 0.474 (inactive).

Turning to `Cc1ccc(F)cc1S(=O)(=O)N[C@@H]1CCN(Cc2ccc3[nH]ccc3c2)C1`, the composite z-score was -0.0434 in assay [1]; 0.216 in assay [2]; -0.0717 in assay [3]; 0.652 in assay [4]; 0.523 in assay [5]; 0.91 in [6]. The composite z-score in [7] was 0.563; in [9], 0.356; in assay [10] it was -0.134; in [11], 0.556; in [15], 2.31; in assay [17], -0.177. Also, the composite z-score in assay [18] was 0.418; in assay [19], 0.933; in assay [20], -0.0512. In addition, the z-score in assay [8] is -3.16 (inactive); in assay [12] it was -0.765 (inactive); in assay [13], -2.97 (inactive); in [14], -0.873 (inactive); in assay [16] it was -1.76 (inactive).

As for `C=CCC(OC(C)=O)[C@@H]1[C@@H](N(Cc2cccc3ccccc23)C(=O)c2ccc(-c3ccccc3)cc2)c2cc(OCCCO)ccc2N1C(=O)c1ccc2ccccc2n1` (stereo not given in full), the composite z-score in assay [1] is -0.093; in assay [2], 0.116; in [3], -0.0158; in assay [4] it was 0.0632; in assay [5] it was 0.285; in assay [6], 0.298. Moreover, the composite z-score was determined as 0.037 in assay [7]; 0.386 in [9]; 0.28 in assay [10]; 0.929 in [11]; 1.01 in [15]; 0.157 in assay [17]. Moreover, the results for the composite z-score in assay [18], in assay [19] and in assay [20] were 0.37, 0.296 and -0.0271, respectively. Further, the z-score was -0.612 (inactive) in assay [8]; -0.637 (inactive) in [12]; 0.651 (inactive) in [13]; -0.0728 (inactive) in [14]; -0.747 (inactive) in [16].

Values taken from PubChem BioAssay.
